Results: PubChem BioAssay (NCATS)
Records with an inconclusive call do not appear. Calls of active or inactive are those of the source. Calls follow the shape of the dose curve; as a rule, active = well fitted inhibition curve with a large enough effect; inconclusive = small, poorly fitted or top-dose-only effect; inactive = no such curve, though single readings can be large or run the other way.

Test: P-glycoprotein substrates identified in KB-3-1 adenocarcinoma cell line, qHTS therapeutic library screen (AID 1346986); also: nearly all actives have a fitted effect of over 60% in size
Details: KB-3-1 parental cells viability, CellTiter-Glo, 72 h; series mostly up to 44.5 µM
Outline: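 KB-3-1 parental cells and P-gp-overexpressing KB-8-5-11 (colchicine omitted during assay) plated at 500 cells/well, dosed in dose-response, incubated 72 h at 37 degree C. CellTiter-Glo luminescence read; KB-8-5-11 also tested with tariquidar.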
In the case of `CC(=O)/C=C/C1C(C)CC(O[C@@H]2O[C@H](CO)[C@@H](O)[C@H](O)[C@H]2O)CC1(C)C` (some centres not stated), the “outcome” value is reported as “inactive”. With `Cc1c(-c2ccc3c(c2)OCO3)oc2ccc(C(O)C(C)O)cc12` (configuration not stated) the “outcome” value was “inactive”. For `COC(=O)C1=CO[C@@H](O[C@@H]2O[C@H](CO)[C@@H](O)[C@H](O)[C@H]2O)/C(=C\CO)[C@@H]1CC(=O)OCCc1ccc(O)cc1`, the “outcome” value was “inactive [at 17.4 µM]”. In the case of `C/C=C(\C)C(=O)O[C@H]1C=CC(=O)O[C@H]1/C=C/[C@H](O)[C@@H](C)O`, the “outcome” value is reported as “inactive”. In the case of `COC(=O)C(CC1(O)c2ccccc2N2C(=O)C(CC(C)C)NC21)n1cnc2ccccc2c1=O` (configuration not stated), the “outcome” value is reported as “inactive [at 17.4 µM]”. With `COc1ccc(OC)c(C2C(C#N)=C(N)Oc3n[nH]c(-c4ccc5ccccc5c4)c32)c1` (configuration not stated) the “outcome” value was “inactive”. For `C/C=C/C=C/C=C/C(=O)O[C@@H]1C=C(CO)[C@](O)(CO)[C@@]2(C)CCCC(C)(C)[C@H]12`, the “outcome” value was “inactive”. For `CC1(C)CC[C@]2(C(=O)O[C@@H]3O[C@H](CO)[C@@H](O)[C@H](O)[C@H]3O)CC[C@]3(C)C(=CCC4[C@@]5(C)CC[C@H](O[C@@H]6O[C@H](C(=O)O)[C@@H](O)[C@H](O)[C@H]6OC6OC(CO)C(O)C(O)C6O)C(C)(C)C5CC[C@]43C)[C@@H]2C1` (some centres not stated), the outcome was “inactive [at 9.29 µM]”. In the case of `CC(C)=CCC[C@@](C)(O)[C@H]1CC[C@]2(C)[C@@H]1[C@H](O)CC1[C@@]3(C)CC[C@H](O[C@@H]4O[C@H](CO)[C@@H](O)[C@H](O)[C@H]4O[C@@H]4O[C@H](CO)[C@@H](O)[C@H](O)[C@H]4O)C(C)(C)[C@@H]3CC[C@]12C` (some centres not stated), the “outcome” value is reported as “inactive [at 17.4 µM]”. With `COc1cc(C)c(C(=O)O[C@@H]2[C@H](O)[C@@H](CO)O[C@H]2n2ccc(=O)[nH]c2=O)c(OC)c1` the “outcome” value was “inactive [at 17.4 µM]”. For `NC[C@H]1CCC[C@@H](CNC(=O)[C@@H](Cc2c[nH]c3ccccc23)NC(=O)N2CCC3(C=Cc4ccccc43)CC2)C1`, the “outcome” value was “inactive”. With `C[C@H]1CC[C@@]2(OC1)O[C@H]1CC3C4CC[C@H]5C[C@@H](O)CC[C@]5(C)C4CC(=O)[C@]3(C)[C@H]1[C@@H]2C` (some centres not stated) the “outcome” value was “inactive [at 17.4 µM]”. For `CC(C)=CC1C[C@](C)(O)[C@@H]2[C@H]3CCC4[C@@]5(C)CC[C@H](O[C@@H]6OC[C@H](O)[C@H](O[C@@H]7O[C@H](CO[C@@H]8O[C@H](CO)[C@@H](O)[C@H](O)[C@H]8O)[C@@H](O)[C@H](O)[C@H]7O)[C@H]6O[C@@H]6O[C@@H](C)[C@H](O)[C@@H](O)[C@H]6O)C(C)(C)[C@@H]5CC[C@@]4(C)[C@@]34CO[C@@]2(C4)O1` (some centres not stated), the outcome was “inactive [at 9.29 µM]”. In the case of `C[C@]12CC/C(=N\OCC(=O)O)C=C1CC[C@@H]1[C@@H]2[C@@H](O)C[C@@]2(C)[C@H]1CC[C@]2(O)C(=O)CO`, the “outcome” value is reported as “inactive”. For `CC1(C)COC(=O)[C@@H]1O[C@@H]1O[C@H](CO)[C@@H](O)[C@H](O)[C@H]1O`, the “outcome” value was “inactive”. For `COC(=O)C(CC1CCCC1)c1ccc(S(C)(=O)=O)cc1` (configuration not stated), the “outcome” value was “inactive”. For `CC1(C)OC(=O)C=C[C@@]2(C)C1CC(=O)[C@]1(C)C2CC[C@@]2(C)[C@H](c3ccoc3)OC(=O)[C@H]3O[C@]321` (some centres not stated), the “outcome” value was “inactive [at 17.4 µM]”. In the case of `CC1(C)[C@H]2C[C@H](C/C=C\CCCC(=O)O)[C@@H](NC(=O)c3csc4ccc(O)cc34)[C@@H]1C2`, the “outcome” value is reported as “inactive”. With `COc1c2c(c(C)c3c1C(=O)OC3)OC1(C)CC(O)C34OC(OC)(CCC3(C)C1C2)OC4(C)CO` (configuration not stated) the “outcome” value was “inactive [at 17.4 µM]”. For `O=C(O)/C=C/c1ccc2occc2c1O[C@@H]1O[C@H](CO)[C@@H](O)[C@H](O)[C@H]1O`, the “outcome” value was “inactive”. For `COc1cc(C(=O)OC[C@H]2O[C@@H](OC(C)(C)C(=O)O)[C@H](O)[C@@H](O)[C@@H]2O)cc(OC)c1O`, the “outcome” value was “inactive [at 17.4 µM]”. With `C=CC(C)(O)C1CC2C3(C)CCCC(C)(C)C3C(O)C(O)C2(C)O1` (configuration not stated) the “outcome” value was “inactive”. In the case of `CC(=O)NC(Cc1c[nH]c2ccccc(=O)c12)C(=O)O` (configuration not stated), the “outcome” value is reported as “inactive”. For `COc1ccc(CCC(=O)c2c(O)cc(O[C@@H]3O[C@H](CO)[C@@H](O)[C@H](O)[C@H]3O[C@@H]3O[C@@H](C)[C@H](O)[C@@H](O)[C@H]3O)cc2O)cc1O`, the “outcome” value was “inactive”. In the case of `FC(F)(F)Oc1ccc(-c2ccc3nnc(C(F)(F)F)n3c2)cc1`, the “outcome” value is reported as “inactive”. In the case of `COc1cc2c(cc1O)CC(O)(CO)C(CO)C2c1ccc(OC2OC(CO)C(O)C(O)C2O)c(OC)c1` (configuration not stated), the “outcome” value is reported as “inactive [at 17.4 µM]”. For `COc1cc(O)cc(O[C@@H]2O[C@H](CO)[C@@H](O[C@@H]3OC[C@](O)(CO)[C@H]3O)[C@H](O)[C@H]2O)c1OC`, the “outcome” value was “inactive [at 17.4 µM]”.
